11 compounds from PubChem BioAssay (NCATS) can be followed below.

Where “and” joins values, the source holds several entries; their conditions need not be identical. Equal values may be shown once. Inconclusive results are not listed. Calls of active or inactive are those of the source. Unless noted, calls come from the whole dose curve; as a rule, active = well fitted curve in the direction sought with a large enough effect; inconclusive = small, poorly fitted or top-dose-only effect, or another doubt; inactive = no such curve, though single readings can be large; an effect the other way counts as inactive or inconclusive.

Experiment [1] can be described thus: qHTS Assay for Lipid Storage Modulators (AID 1519; calls by dose curve; note: potency is the fitted concentration of half-maximal effect). Particulars: Drosophila S3 cells, BODIPY lipid droplet/cell ratio, laser cytometry, cells loaded with oleic acid. The method, boiled down:
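Cells seeded at 5,000 per well were treated with compounds over a concentration series and loaded with oleic acid (400 uM, as added). Lipid droplet fluorescence (488 nm excitation, 500-530 nm channel) was read by laser-scanning cytometry and normalized to 20 uM Triacsin C.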

Experiment [2] deals with DNA repair nuclease/redox regulator APEX1 (Homo sapiens) (UniProt P27695). Kind of experiment: qHTS Validation Assay for Inhibitors of the Human Apurinic/apyrimidinic Endonuclease 1 (APE1) (AID 1705;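 note: TAMRA fluorescence gain over two minutes as APE1 cuts a quenched THF abasic duplex; % is set by controls: 0 for no effect and ±100 for the full control effect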). The following applies: purified APE1 endonuclease activity, fluorescence, titration; series mostly up to 57.1 µM. The method, boiled down:
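Substrate: 50 nM final fluorophore/quencher THF-abasic duplex. Enzyme preincubated with compounds 15 min, RT. Progress derived from fluorescence difference, third minus first kinetic read.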

Experiment [3] can be described thus: Counterscreen for APE1 Inhibitors: Fluorescent Dye Displacement Validation Assay (AID 1707).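 Note: plate controls were ThO with dsDNA and no compound for no effect and ThO without dsDNA for full effect.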 The following applies: fluorescent dye displacement from DNA; series mostly up to 57.1 µM. The method, boiled down:
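Endpoint fluorescence read at 480 nm excitation / 540 nm emission; DNA-binding compounds lower signal by displacing 250 nM Thiazole Orange from 50 nM dsDNA containing a tetrahydrofuran abasic site, Tris-HCl pH7.5 buffer with NaCl and MgCl2.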

For experiment [4], the target named is Endonuclease 4 (Escherichia coli (strain K12)) (UniProt P0A6C1). Kind of experiment: Counterscreen for APE1 Inhibitors: qHTS Validation Assay for Inhibitors of Endonuclease IV (AID 1708). Note: % is set by controls: 0 for no effect and ±100 for the full control effect. Particulars: E. coli endonuclease IV, DNA cleavage fluorescence; series mostly up to 57.1 µM. The gist of the method: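 Incision of a double-stranded 50 nM TAMRA/BHQ-2 abasic substrate was followed kinetically (525/598 nm, reads every 60 s) after 15 min enzyme–compound preincubation with 2 nM EndoIV in pH 7.5 Tris buffer with MgCl2, DTT and Tween-20; concentration-response format.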

Experiment [5] is described as follows: qHTS for differential inhibitors of proliferation of Plasmodium falciparum line 7G8 (AID 1815).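 For activity change, negative = inhibition: plate controls were vehicle wells for no effect and reference inhibitor wells for full effect.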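 Note: parasite growth measured after three days of incubation.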 Note: potency is the fitted concentration of half-maximal effect. Particulars: Plasmodium falciparum 7G8 proliferation inhibition; series mostly up to 28.7 µM.
Experiment [6] is described as follows: qHTS for differential inhibitors of proliferation of Plasmodium falciparum line GB4 (AID 1816).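 For activity change, negative = inhibition: 0% = vehicle DMSO and -100% = reference inhibitor.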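 Note: parasite growth measured after 72 h incubation.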 Note: potency is the fitted concentration of half-maximal effect. Particulars: Potency: Plasmodium falciparum GB4 proliferation inhibition; series mostly up to 28.7 µM.
A short description of experiment [7]: qHTS for differential inhibitors of proliferation of Plasmodium falciparum line 3D7 (AID 1876). Note: potency is the fitted concentration of half-maximal effect. The following applies: P. falciparum 3D7 proliferation inhibition; series mostly up to 28.7 µM.
Experiment [8] is described as follows: qHTS for differential inhibitors of proliferation of Plasmodium falciparum line D10 (AID 1877).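 For activity change, negative = inhibition: plate controls were vehicle wells for no effect and reference inhibitor wells for full effect.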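 Note: parasites grown with compound for 72 h before DNA staining.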 Note: potency is the fitted concentration of half-maximal effect. The following applies: series mostly up to 28.7 µM.
A short description of experiment [9]: qHTS for differential inhibitors of proliferation of Plasmodium falciparum line Dd2 (AID 1882).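 Note: plate controls were DMSO vehicle for no effect and 0.29 µM artemisinin for full effect; nearly all actives have a fitted effect of over 65% in size.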 The following applies: Potency: Plasmodium falciparum Dd2 proliferation inhibition; series mostly up to 28.7 µM. The gist of the method:
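SYBR Green DNA fluorescence (ex 485, em 535 nm) after overnight lysis quantifies parasite growth; compound exposure lasted 72 h at 37 C on infected red cells at 2.5% hematocrit, 0.3% parasitemia (final). Artemisinin 0.29 uM and vehicle wells define normalization.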

Experiment [10] in a line: qHTS for differential inhibitors of proliferation of Plasmodium falciparum line W2 (AID 1883).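 For activity change, negative = inhibition: 0% = vehicle wells and -100% = control inhibitor wells.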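 Note: parasites grown with compound for 72 h before lysis and staining.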 Note: potency is the fitted concentration of half-maximal effect. The following applies: Potency: Plasmodium falciparum W2 proliferation inhibition; series mostly up to 28.7 µM.
Experiment [11] in a line: qHTS for differential inhibitors of proliferation of Plasmodium falciparum line HB3 (AID 1886).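 For activity change, negative = inhibition: plate controls were vehicle for no effect and reference inhibitor for full effect.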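 Note: parasites grown with compound for 72 h before SYBR Green readout.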 Note: potency is the fitted concentration of half-maximal effect. The following applies: Potency: Plasmodium falciparum HB3 proliferation inhibition; series mostly up to 28.7 µM.
For experiment [12], the target named is Ferritin light chain (Equus caballus) (UniProt P02791). Kind of experiment: qHTS Validation Assay for Identification of Novel General Anesthetics (AID 2323). Note: % is set by controls: 0 for no effect and ±100 for the full control effect. The following applies: horse apoferritin, anesthetic-site fluorescent probe displacement; series mostly up to 76.9 µM. The gist of the method:
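Normalized fluorescence response, scaled between free 1-AMA and 1-AMA/apoferritin complex, fitted to a four-parameter Hill equation for concentration-effect values. Binding mix: 10 uM horse-spleen apoferritin, 50% saturated 1-AMA in PBS; read 380/535 nm after 10 min.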

In experiment [13] the target is ATP-dependent DNA helicase Q1 (Homo sapiens) (UniProt P46063). The experiment is described as follows: qHTS Validation Assay for Inhibitors of RecQ-Like Dna Helicase 1 (RECQ1) (AID 2353).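 Note: plate controls were DMSO vehicle for no effect and enzyme-free control for full effect.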 The following applies: recombinant RECQ1 helicase DNA unwinding assay; series mostly up to 25.6 µM. The method, boiled down:
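RECQ1T1 50 nM; forked duplex (20 bp + 30-nt ss tails) 200 nM, ATP 2 mM final; pH 8.0, 2 mM MgCl2, 2.5 ug/ml poly(dI-dC); 15 min compound preincubation; discontinuous kinetic read over 2 h at RT.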

The target in experiment [14] is RecQ-like DNA helicase BLM (Homo sapiens) (UniProt P54132). Kind of experiment: qHTS Validation Assay for Inhibitors of Bloom's syndrome helicase (BLM) (AID 2364).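 Note: plate controls were DMSO vehicle for no effect and enzyme-free control for full effect.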 The following applies: BLM helicase DNA unwinding, fluorescence, in vitro; series mostly up to 57.1 µM. The method, boiled down:
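Forked 20-bp duplex substrate (200 nM, TAMRA/BHQ-2) plus 2 mM ATP added after 15 min compound preincubation with 50 nM enzyme, pH 8.0, poly(dI-dC) 2.5 ug/ml. Strand separation followed by fluorescence (525/598 nm) over 2 h, normalized to enzyme-free and DMSO controls.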

The nature of experiment [15]: Cytometric Cell-Based qHTS for Inhibitors of the mTORC1 Signaling Pathway in MEF (Tsc2-/-, p53-/-) Cells (AID 2660).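 Note: Tsc2 and p53 null MEFs carrying empty vector with compound for 24 h; percent of cells above a phospho-rpS6 to PI ratio cutoff in each well; plate controls were DMSO for no effect and rapamycin for full effect.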 Particulars: mTORC1 pathway cytometry; series mostly up to 38.3 µM. The gist of the method: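 Cells are plated, treated with compound for 24 hrs at 37 degree Celsius, then fixed, blocked and immunostained for phospho-rpS6 Ser235/236. Propidium iodide counterstain follows. Per-well % positive cells is derived from the PI-normalized phospho-S6 signal.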

Experiment [16] in a line: High Content Imaging Cell-Based qHTS for Inhibitors of the mTORC1 Signaling Pathway in MEF (Tsc2-/-, p53-/-) Cells (AID 2666).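 Note: percent of cells scored positive for phospho-rpS6 Ser235/236 immunostaining by imaging.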 The following applies: at 38.3 µM (top of the series). The gist of the method:
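Tsc2-/-, p53-/- MEFs (empty-vector stable) grown in DMEM + 10% FBS were exposed to compounds for 24 hrs at 37 degree Celsius, fixed, and stained with Alexa-488 anti-phospho-rpS6 Ser235/236 plus Hoechst. Imaging gave the percentage of positive cells per well.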

Experiment [17] can be described thus: High Content Imaging Cell-Based qHTS for Inhibitors of the mTORC1 Signaling Pathway in MEF Cells (AID 2667).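 Note: Tsc2-/- p53-/- MEFs stably re-expressing wild-type Tsc2 exposed 24 h; plate controls were DMSO wells for no effect and rapamycin control wells for full effect.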 The following applies: series mostly up to 38.3 µM. The method, boiled down:
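Tsc2-/-, p53-/- MEFs stably re-expressing WT Tsc2, grown in DMEM + 10% FBS, were treated with compounds for 24 hrs at 37 degree Celsius, fixed, and stained with Alexa-488 phospho-rpS6 Ser235/236 antibody plus Hoechst; results given as % positive cells.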

The nature of experiment [18]: Cytometry Cell-Based qHTS for Inhibitors of the mTORC1 Signaling Pathway in MEF cells (AID 2668).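 Note: Tsc2-/- p53-/- mouse embryonic fibroblasts stably re-expressing wild-type Tsc2; percent cells positive for phospho-rpS6 Ser235/236 relative to propidium iodide stain; plate controls were DMSO wells for no effect and 7.5 nM rapamycin control wells for full effect.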 The following applies: mTORC1 pathway readout; series mostly up to 38.3 µM. The method, boiled down:
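In MEFs grown in DMEM + 10% FBS, a 24 hrs compound exposure preceded imaging of phospho-rpS6 Ser235/236 by laser-scanning cytometry.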

The nature of experiment [19]: Validation screen for inhibitors of Lassa infection (AID 463096; calls by dose curve; note: % is set by controls: 0 for no effect and ±100 for the full control effect). Particulars: Lassa virus infection, cell-based; series mostly up to 46.1 µM.
[20] abbreviates: measured here: cell count channel max response.
Where [21] appears, read: measured here: lipid channel max response.

Chain of ATP-dependent DNA helicase Q1 (Homo sapiens) (P46063 whole entry, looked up): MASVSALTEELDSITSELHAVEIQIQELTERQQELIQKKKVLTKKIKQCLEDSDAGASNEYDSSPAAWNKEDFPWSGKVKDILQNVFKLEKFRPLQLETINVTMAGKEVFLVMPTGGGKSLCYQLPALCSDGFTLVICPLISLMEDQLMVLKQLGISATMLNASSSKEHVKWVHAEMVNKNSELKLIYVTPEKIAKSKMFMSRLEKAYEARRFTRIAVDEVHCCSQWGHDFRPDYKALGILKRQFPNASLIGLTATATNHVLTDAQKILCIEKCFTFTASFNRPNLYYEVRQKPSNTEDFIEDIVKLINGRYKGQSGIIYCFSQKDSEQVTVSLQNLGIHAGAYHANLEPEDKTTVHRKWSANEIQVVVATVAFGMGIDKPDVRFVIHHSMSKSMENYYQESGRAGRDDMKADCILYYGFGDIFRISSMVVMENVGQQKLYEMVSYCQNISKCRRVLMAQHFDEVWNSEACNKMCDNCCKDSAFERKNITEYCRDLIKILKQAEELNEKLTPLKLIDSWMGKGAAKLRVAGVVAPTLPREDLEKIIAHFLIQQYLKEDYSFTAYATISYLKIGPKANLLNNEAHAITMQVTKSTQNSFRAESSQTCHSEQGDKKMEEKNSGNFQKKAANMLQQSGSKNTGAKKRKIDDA
Chain of RecQ-like DNA helicase BLM (Homo sapiens) (P54132 whole entry, looked up): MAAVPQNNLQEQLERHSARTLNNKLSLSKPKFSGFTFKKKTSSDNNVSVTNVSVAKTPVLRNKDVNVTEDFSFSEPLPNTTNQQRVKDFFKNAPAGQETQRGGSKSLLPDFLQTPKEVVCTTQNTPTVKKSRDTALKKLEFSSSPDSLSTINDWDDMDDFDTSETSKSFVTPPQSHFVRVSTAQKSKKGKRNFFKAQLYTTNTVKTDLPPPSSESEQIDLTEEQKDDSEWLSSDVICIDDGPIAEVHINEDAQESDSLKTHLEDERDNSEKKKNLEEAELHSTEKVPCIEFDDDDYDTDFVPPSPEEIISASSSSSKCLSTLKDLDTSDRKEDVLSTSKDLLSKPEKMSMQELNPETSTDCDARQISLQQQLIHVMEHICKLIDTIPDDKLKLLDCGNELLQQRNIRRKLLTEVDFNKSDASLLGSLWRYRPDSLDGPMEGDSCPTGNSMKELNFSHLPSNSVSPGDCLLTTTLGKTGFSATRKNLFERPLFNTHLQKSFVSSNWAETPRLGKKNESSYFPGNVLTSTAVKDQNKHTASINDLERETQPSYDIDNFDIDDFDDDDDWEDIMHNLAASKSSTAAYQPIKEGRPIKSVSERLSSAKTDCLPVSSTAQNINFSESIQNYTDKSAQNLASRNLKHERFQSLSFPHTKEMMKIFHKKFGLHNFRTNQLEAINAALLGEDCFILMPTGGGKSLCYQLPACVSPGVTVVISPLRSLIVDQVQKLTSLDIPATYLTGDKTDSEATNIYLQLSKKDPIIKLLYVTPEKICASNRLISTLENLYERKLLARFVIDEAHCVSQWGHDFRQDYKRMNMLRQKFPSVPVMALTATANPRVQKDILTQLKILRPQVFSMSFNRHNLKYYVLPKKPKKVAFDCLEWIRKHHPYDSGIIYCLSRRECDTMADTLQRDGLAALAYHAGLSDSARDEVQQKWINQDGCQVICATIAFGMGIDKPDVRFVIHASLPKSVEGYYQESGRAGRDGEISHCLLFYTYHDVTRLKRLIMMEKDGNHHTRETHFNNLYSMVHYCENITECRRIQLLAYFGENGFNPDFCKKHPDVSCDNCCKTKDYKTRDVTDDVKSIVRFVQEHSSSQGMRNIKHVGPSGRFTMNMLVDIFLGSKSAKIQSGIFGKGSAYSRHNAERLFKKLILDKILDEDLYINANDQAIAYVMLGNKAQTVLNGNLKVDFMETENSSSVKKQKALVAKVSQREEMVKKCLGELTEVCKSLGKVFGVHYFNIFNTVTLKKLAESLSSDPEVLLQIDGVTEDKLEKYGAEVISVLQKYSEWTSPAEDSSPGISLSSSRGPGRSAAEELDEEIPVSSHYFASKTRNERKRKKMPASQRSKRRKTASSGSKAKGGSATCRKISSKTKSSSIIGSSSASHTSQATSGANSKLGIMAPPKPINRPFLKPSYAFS
Chain of Ferritin light chain (Equus caballus) (P02791 2-175 limits assumed): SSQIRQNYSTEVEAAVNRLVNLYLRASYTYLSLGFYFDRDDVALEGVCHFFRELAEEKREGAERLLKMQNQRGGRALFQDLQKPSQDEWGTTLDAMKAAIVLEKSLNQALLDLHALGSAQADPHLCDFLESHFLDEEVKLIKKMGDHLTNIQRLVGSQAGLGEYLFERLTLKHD
Chain of DNA repair nuclease/redox regulator APEX1 (Homo sapiens) (P27695 whole entry, looked up): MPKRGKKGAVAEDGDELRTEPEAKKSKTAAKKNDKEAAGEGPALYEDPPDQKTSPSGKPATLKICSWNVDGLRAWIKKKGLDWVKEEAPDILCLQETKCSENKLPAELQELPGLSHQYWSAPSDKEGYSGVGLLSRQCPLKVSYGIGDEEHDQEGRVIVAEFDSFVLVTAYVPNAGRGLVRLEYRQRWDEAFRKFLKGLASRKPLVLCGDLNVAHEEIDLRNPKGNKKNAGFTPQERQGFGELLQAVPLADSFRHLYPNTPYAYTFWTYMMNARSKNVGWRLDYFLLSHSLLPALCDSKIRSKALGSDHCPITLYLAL

Turning to `O=C(O)c1nn(Cc2ccc(Cl)cc2Cl)c2ccccc12`, the activity change, negative = inhibition in experiment [1] (at 57.5 µM (top of the series)) was -2.04% (inactive). Besides, the max response in experiment [1] (setting [20]) worked out at 45.4%; in experiment [1] (setting [21]) it was 43.5%. In addition, the outcome in experiment [2], in [3], in experiment [4], in experiment [12], in [13] and in experiment [14] was inactive. In addition, the compound was called inactive in experiment [15], in [16] and in [17]. In addition, the Potency entry in [5], in experiment [6], in experiment [7], in [8], in [9] and in experiment [10] was “inactive” in each case. Also, the Potency result in experiment [11], in experiment [18] and in experiment [19] was “inactive” in each case.

For the compound `Clc1ccc(C(OCCN2CCCCC2)c2ccccc2)cc1` (stereo not given), the activity change, negative = inhibition in experiment [1] (at 57.5 µM (top of the series)) was 10.4% (inactive). For the same compound, the max response in [1] (setting [20]) stood at 15.5%; in [1] (setting [21]) it was 25.9%.

On to `CCC(=O)O[C@H]1CC[C@H]2[C@@H]3CCC4=CC(=O)CC[C@]4(C)[C@H]3CC[C@]12C`, for which, in experiment [1] (at 25.7 µM (top of the series)), the activity change, negative = inhibition was 0.757% (inactive). For the same compound, the values for the max response in [1] (setting [20]) and in experiment [1] (setting [21]) were 2.96% and 3.14%, respectively.

Take `Clc1ccc(CSC(Cn2ccnc2)c2ccc(Cl)cc2Cl)cc1` (stereo not given): in [1] (at 57.5 µM (top of the series)), the activity change, negative = inhibition is 11.1% (inactive). Moreover, the max response in experiment [1] (setting [20]) is -1.1%; in experiment [1] (setting [21]), 12.4%.

Consider `CCCCCCCCCCCCCCCC[n+]1ccccc1`, for which the Potency in experiment [1] was 10 µM (active). Further, the max response is -21.8% in [1] (setting [20]) and -114% in experiment [1] (setting [21]).

For the compound `O=C1CC2(CCCC2)CC(=O)N1CCCCN1CCN(c2ncccn2)CC1`, the activity change, negative = inhibition in experiment [1] (at 25.7 µM (top of the series)) is 0.205% (inactive); in experiment [1] (at 57.5 µM (top of the series)), -2.21% (inactive). The max response in experiment [1] (setting [20]) was -26.7% and -71.1%; in [1] (setting [21]), -24.8% and -67.1%. The Potency in experiment [5] and in experiment [10] was 10 µM (active) throughout. The Potency result in experiment [19] is “inactive”.

Consider `CN1[C@@H]2CC[C@H]1CC(OC(=O)c1cc(Cl)cc(Cl)c1)C2` (stereo not given in full), for which the activity change, negative = inhibition in experiment [1] (at 57.5 µM (top of the series)) was 4.19% (inactive). Also, the results for the max response in experiment [1] (setting [20]) and in experiment [1] (setting [21]) were 20.8% and 27.7%, respectively.

On to `C[C@H](N)[C@H](O)c1ccc(O)c(O)c1`, for which the activity change, negative = inhibition in [1] (at 25.7 µM (top of the series)) was -2.9% (inactive). Further, the values for the max response in experiment [1] (setting [20]) and in experiment [1] (setting [21]) were -12% and -13.5%, respectively.

For the compound `Cc1ccc(N=CN(C)C=Nc2ccc(C)cc2C)c(C)c1`, the activity change, negative = inhibition in experiment [1] (at 57.5 µM (top of the series)) is 14.3% (inactive). Also, the max response in experiment [1] (setting [20]) came to 10.9%; in experiment [1] (setting [21]) it was 26.2%.

Take `CNC(=O)Oc1ccc2c(c1)[C@]1(C)CCN(C)[C@@H]1N2C`: the activity change, negative = inhibition in experiment [1] (at 57.5 µM (top of the series)) is 0.848% (inactive). For the same compound, the max response in [1] (setting [20]) is -15.1%; in [1] (setting [21]), -15.5%. In addition, the Potency in experiment [5] was 5.01 µM (active); in [6], 3.98 µM (active); in [7] it was 4.47 µM (active); in experiment [8], 4.47 µM (active); in experiment [10], 7.08 µM (active); in experiment [11], 5.01 µM (active). Further, the Potency entry in experiment [19] is “inactive”.

In the case of `COC(=O)C1=C(C)NC(C)=C(C(=O)OC)C1c1ccccc1[N+](=O)[O-]`, the activity change, negative = inhibition in experiment [1] (at 25.7 µM (top of the series)) is -3.56% (inactive); in experiment [1] (at 57.5 µM (top of the series)) it was -18.3% (inactive). In addition, the max response in experiment [1] (setting [20]) was -12.4% and 9.66%; in [1] (setting [21]) it was -15.8% and -7.21%. In addition, the Potency in [10] is 12.6 µM (active). The Potency result in experiment [19] is “inactive”.
